Assay results taken from the supplement of paper PMC8728848.
The full list was thinned out, with the strongest signals kept by preference.

Key:
Test in all cases: glycan array binding signal (z-score within array); higher = stronger binding
Settings in all cases: glycan notation: IUPAC condensed, linker removed; mutation: R343K
[1] = target: Fuc(a1-2)Gal
Summary of the method: (§1)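 The binding signal is a Z-score computed within each array and averaged over linkers. Arrays of the same protein sequence at different concentrations or buffers were also averaged together. Data originate from 3228 arrays in the Consortium for Functional Glycomics database, kept only where the protein sequence was available.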

[2] = target: Fuc(a1-2)Gal(b1-4)GlcNAc(b1-3)Gal(b1-4)GlcNAc(b1-3)Gal(b1-4)GlcNAc
Summary of the method: as §1

[3] = target: Fuc(a1-2)[GalNAc(b1-3)]Gal
Summary of the method: as §1

[4] = target: Fuc(a1-3)[Gal(b1-4)]GlcNAc(b1-2)Man(a1-6)[Gal(b1-4)GlcNAc(b1-2)Man(a1-3)]Man(b1-4)GlcNAc(b1-4)GlcNAc
Summary of the method: as §1

[5] = target: Fuc(a1-3)[Gal(b1-4)]GlcNAc(b1-4)Gal(b1-4)[Fuc(a1-3)]GlcNAc
Summary of the method: as §1

[6] = target: Gal(b1-3)GalNAc(b1-3)Gal(a1-4)Gal(b1-4)Glc
Summary of the method: as §1

[7] = target: Gal(b1-4)GalNAc(a1-3)[Fuc(a1-2)]Gal(b1-4)GlcNAc
Summary of the method: as §1

[8] = target: Gal(b1-4)GlcNAc(a1-6)Gal(b1-4)GlcNAc
Summary of the method: as §1

[9] = target: Gal(b1-4)GlcNAc(b1-6)GalNAc
Summary of the method: as §1

[10] = target: Gal3S(b1-3)GlcNAc
Summary of the method: as §1

[11] = target: Gal3S(b1-3)[Fuc(a1-4)]GlcNAc
Summary of the method: as §1

[12] = target: Glc(b1-4)Glc
Summary of the method: as §1

[13] = target: GlcA(b1-6)Gal
Summary of the method: as §1

[14] = target: GlcNAc(b1-2)Gal(b1-3)GalNAc
Summary of the method: as §1

[15] = target: Man(a1-2)Man(a1-3)[Man(a1-2)Man(a1-6)]Man
Summary of the method: as §1

[16] = target: Man(a1-2)Man(a1-3)[Man(a1-2)Man(a1-6)]Man(a1-6)[Man(a1-2)Man(a1-2)Man(a1-3)]Man
Summary of the method: as §1

[17] = target: Man(a1-2)Man(a1-3)[Man(a1-6)]Man(a1-6)[Man(a1-2)Man(a1-3)]Man(b1-4)GlcNAc(b1-4)GlcNAc
Summary of the method: as §1

[18] = target: Man(a1-3)[Man(a1-6)]Man(a1-6)[Man(a1-2)Man(a1-3)]Man(b1-4)GlcNAc(b1-4)GlcNAc
Summary of the method: as §1

[19] = target: Man(a1-3)[Man(a1-6)]Man(a1-6)[Man(a1-3)]Man
Summary of the method: as §1

[20] = target: Neu5Ac(a2-3)Gal(b1-3)GalNAc(b1-3)Gal(a1-4)Gal(b1-4)Glc
Summary of the method: as §1

[21] = target: Neu5Ac(a2-3)Gal(b1-3)GalNAc6S
Summary of the method: as §1

[22] = target: Neu5Ac(a2-3)Gal(b1-3)GlcNAc
Summary of the method: as §1

[23] = target: Neu5Ac(a2-3)Gal(b1-4)GlcNAc(b1-3)Gal(b1-4)GlcNAc(b1-3)Gal(b1-4)GlcNAc
Summary of the method: as §1

[24] = target: Neu5Ac(a2-6)GalNAc(b1-4)GlcNAc
Summary of the method: as §1

[25] = target: Neu5Ac9Ac(a2-6)Gal(b1-4)GlcNAc
Summary of the method: as §1

[26] = target: Neu5Gc(a2-6)Gal(b1-4)GlcNAc
Summary of the method: as §1

B1: Surfactant Protein D (Human); Neck + Carbohydrate Recognition Domain (NCRD) (Homo sapiens) (protein)
chain: MLLFLLSALVLLTQPLGYLEAEMKTYSHRTMPSACTLVMCSSVESGLPGRDRDGREGPRGEKGDPGLPGAAGQAGMPGQAGPVGPKGDNGSVGEPGPKGDTGPSGPPGPPGVPGPAGREGALGKQGNIGPQGKPGPKGEAGPKGEVGAPGMQGSAGARGLAGPKGERGVPGERGVPGNTGAAGSAGAMGPQGSPGARGPPGLKGDKGIPGDKGAKGESGLPDVASLRQQVEALQGQVQHLQAAFSQYKKVELFPNGQSVGEKIFKTAQFVKPFTEAQLLCTQAGGQLASPRSAAENAALQQLVVAKNEAAFLSMTDSKTEGKFTYPTGESLVYSNWAPGEPNDDGGSEDCVEIFTNGKWNDKACGEKRLVVCEF
Q: Which results are given for B1?
A: glycan array binding signal (z-score) [1]: -0.147; glycan array binding signal (z-score) [2]: -0.143; glycan array binding signal (z-score) [3]: -0.145; glycan array binding signal (z-score) [4]: -0.147; glycan array binding signal (z-score) [5]: -0.157; glycan array binding signal (z-score) [6]: -0.147; glycan array binding signal (z-score) [7]: -0.145; glycan array binding signal (z-score) [8]: -0.153; glycan array binding signal (z-score) [9]: -0.151; glycan array binding signal (z-score) [10]: -0.155; glycan array binding signal (z-score) [11]: -0.153; glycan array binding signal (z-score) [12]: -0.153; glycan array binding signal (z-score) [13]: -0.146; glycan array binding signal (z-score) [14]: -0.159; glycan array binding signal (z-score) [15]: 5.42; glycan array binding signal (z-score) [16]: 10.9; glycan array binding signal (z-score) [17]: 5.1; glycan array binding signal (z-score) [18]: 7.96; glycan array binding signal (z-score) [19]: 5.92; glycan array binding signal (z-score) [20]: -0.155; glycan array binding signal (z-score) [21]: -0.156; glycan array binding signal (z-score) [22]: -0.142; glycan array binding signal (z-score) [23]: -0.143; glycan array binding signal (z-score) [24]: -0.155; glycan array binding signal (z-score) [25]: -0.15; glycan array binding signal (z-score) [26]: -0.155
